# Efa HMGR inh = E. faecalis class II HMG-CoA reductase inhibition. purified E. faecalis HMGR, NADPH absorbance 340 nm kinetic. inhibition, % at 10 µM. 0.41% of 190,000 active. AID 1066;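 active means inhibition above a set limit, the median over all tested compounds plus 3 SD, cut at about 9.5% in these data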;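 further: enzyme runs in reverse so mevalonate oxidation gives rising NADPH absorbance; 0% = complete reaction with DMSO and 100% = background rate lacking mevalonate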
# EP2 modulator = EP2 receptor (human) modulation; 0.83% of 260,000 active; P43116; EP2-expressing cells, cAMP HTRF FRET, PGE2 co-stimulation; AID 940; induction, % at 25 µM;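 active means compounds whose cAMP rise, as percent of the full-agonist control response, exceeds 60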;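 further: rat C6 glioma line stably carrying human EP2 under a CMV promoter; the protocol text gives 20 µM as final concentration; 100% = response of wells given 1 µM PGE2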
# Target sequence (P43116 whole entry, looked up): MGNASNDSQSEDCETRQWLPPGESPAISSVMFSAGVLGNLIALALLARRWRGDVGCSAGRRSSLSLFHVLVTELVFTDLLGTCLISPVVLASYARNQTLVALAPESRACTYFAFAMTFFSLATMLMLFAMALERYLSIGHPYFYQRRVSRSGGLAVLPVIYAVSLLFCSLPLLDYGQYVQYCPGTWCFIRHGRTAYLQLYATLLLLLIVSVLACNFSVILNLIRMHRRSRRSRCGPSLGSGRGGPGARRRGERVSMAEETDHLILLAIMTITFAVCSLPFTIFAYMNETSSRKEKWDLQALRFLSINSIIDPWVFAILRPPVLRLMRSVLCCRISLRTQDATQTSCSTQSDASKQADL
# EP2 antag = inhibitors of human EP2 prostaglandin E2 receptor. C6 glioma cells expressing human EP2, cAMP TR-FRET; cells stimulated with saturating PGE2. inhibition, % at 25 µM. P43116. 0.52% of 260,000 active;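 active means percent inhibition above 40 after rounding to a whole number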;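 further: rat C6 glioma host cells with rolipram phosphodiesterase inhibitor present; the protocol text gives 20 µM as final concentration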
# Avidin fluor = compound fluoresces at 488/530 nm on avidin beads; compound fluorescence 488/530 nm, flow cytometry; active compounds read high; fluorescence (KMESF) at 10 µM; 0.38% of 220,000 active; AID 1775; in the data active means fluorescence above about 47
# GSH bead fluor = compound fluoresces at 488/530 nm on GSH beads; 0.25% of 190,000 active; GSH beads flow cytometry, compound fluorescence 488/530 nm; active compounds read high; AID 1776; fluorescence (KMESF) at 10 µM; in the data active means fluorescence above about 89;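 further: glutathione beads carrying GST-tagged Bcl family fusion proteins plus one bare bead set; values are compound well signal with DMSO vehicle wells as background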
# Starred values were filed as active, the others as inactive; · = not tested or not shown; ! = not confirmed by another sample. In the library only some 2.1% were active in any assay of this set; here they are far more common.
SMILES,Efa HMGR inh,EP2 modulator,EP2 antag,Avidin fluor,GSH bead fluor
NC(=S)n1[nH]c(-c2ccc([N+](=O)[O-])cc2)c(N=Nc2ccccc2[N+](=O)[O-])c1=O,-1.6,-49.6,4.0,9,453*
COc1ccc(C(=O)N/N=C2\C(=O)c3c(C)cc(C)cc3CC2(C)C)cc1,·,-12.0,53.1*,·,·
Clc1ccc(C2=NN(c3ccccc3)C(c3ccco3)C2)cc1 (stereo unspecified),·,24.6,10.9,8,·
Cn1c(N2CCCC(C(=O)NCc3ccc(F)cc3)C2)nc2ccccc21 (stereo unspecified),·,-34.0,·,·,·
O=C(NCCCn1ccnc1)c1cc(S(=O)(=O)N2CCOCC2)c(Cl)cc1Cl,-1.2,21.4,17.3,8,249*
Fc1ccccc1CN(CCCn1ccnc1)Cc1cccc2cccnc12,·,27.9,6.3,·,·
CCOc1ccc(-c2cn(-c3ccc(OC)cc3)c(SC)n2)cc1,5.8,-41.2,6.0,11,5
C[C@H]1C(=O)CCC2[C@]3(C)CC[C@@]4(C)C5CC(C)(C)CC[C@]5(C)CC[C@]4(C)C3CC[C@@]21C (stereo partly specified),·,8.7,8.0,·,·
CC(C)C(=O)NNC(=O)CSc1nnc2c3c4c(sc3nc(C3CC3)n12)CCCC4,·,15.0,13.9,·,·
O=C(Cc1cccc(F)c1)N1C2CCC1CC(O)(c1ccco1)C2 (stereo unspecified),·,6.5,·,·,·
COc1cc(C)c(NC(=S)Nc2ccc(C)c(Cl)c2)cc1OC,-0.2,-50.1,15.3,4,10
COCCc1ncc(CN(Cc2ccccc2F)C2CC(C)(C)NC(C)(C)C2)cn1,·,-18.4,7.1,·,·
CN1[C@@H](C(=O)NCc2cccnc2)C[C@@H](c2ccco2)NS1(=O)=O,·,-16.0,·,·,·
COc1ccccc1NC(=S)N1CCCc2ccccc21,16.1*,-13.6,6.2,19,8
COc1ccccc1S(=O)(=O)Cc1ccc(C(=O)NCCN2CCCCCC2)o1,10.1*,-14.7,2.9,21,14
CCC(C)(C)NC(=O)C1CCN(S(=O)(=O)c2cccs2)CC1,-8.5,-10.6,6.4,80*,38
CCOc1ccccc1NC(=S)Nc1ncccc1C,-1.4,26.3,41.4*,24,10
CC(CCC(=O)O)(c1cc(Br)c(O)c(Br)c1)c1cc(Br)c(O)c(Br)c1,·,48.5,39.7*,·,·
COc1ccc(C2(O)C3CCCC2CN(Cc2ccc4ncccc4c2)C3)cc1 (stereo unspecified),·,-96.9,9.6,·,·
CCOc1ccc(/C=C\c2nc(O)c([N+](=O)[O-])c(=O)[nH]2)cc1OC,·,-26.2,10.4,·,·
COc1ccc(C2NC(=S)NC(C)=C2C(=O)Nc2cccc(Cl)c2)c(OC)c1 (stereo unspecified),·,-19.9,11.5,·,·
COc1ccc(C2CC(c3ccc(OC)cc3)n3nc(N)nc3N2)cc1 (stereo unspecified),·,·,10.9,·,·
N#CC1c2ccccc2C=CN1C(=O)c1ccccc1 (stereo unspecified),·,-1.3,2.5,8,·
CC1(C)CNC(=O)c2sc(NC(=O)c3ccccc3)nc2C1,13.9*,-45.4,5.5,22,8
CCn1nc(CC(=O)N2CCC3(CC2)NC(=O)c2cccnc2N3C)c2ccccc2c1=O,·,-28.6,13.2,·,·
SMILES,Efa HMGR inh,EP2 modulator,EP2 antag,Avidin fluor,GSH bead fluor
C=CCn1c2cc(C)sc2c2cnn(Cc3ccncc3)c(=O)c21,·,-41.3,·,·,·
O=S1(=O)CC=C(CSC(=S)NC2CCS(=O)(=O)C2)C1 (stereo unspecified),14.9*,-0.3,4.6,11,10
COC(=O)/C(=C/c1cn(C(C)=O)c2ccccc12)[N+](=O)[O-],·,-84.6,14.2,10,·
Brc1ccc(-c2nc3ccccc3s2)s1,-1.7,-45.6,123.7*,9,29
Nc1ncnc2c1nc(Br)n2C1OC2COP(=O)(O)O[C@@H]2C1O (stereo partly specified),·,93.1*,1.9,·,·
Cc1[nH]nc2c1C(c1ccsc1)C1=C(CC(C)(C)CC1=O)N2 (stereo unspecified),14.8*,30.5,7.4,9,18
c1ccc(-c2nnsc2-c2ncc[nH]2)cc1,1.3,-26.9,3.8,9,14
CCOC(=O)N1CCN(C(=O)Cn2ncc3ccccc32)CC1,-6.1,18.4,15.2,4,27
CCOc1cc(NC(=O)c2ccccn2)c(OCC)cc1NC(=O)c1ccc(C)cc1,13.3*,-21.8,7.5,10,17
O=C1CCCc2ccccc2N1Cc1ccc(Cl)cc1Cl,-0.6,49.0,17.6,68*,20
CCOC(=O)C1C(c2cccs2)NC(=O)N(C)C1(O)C(F)(F)F (stereo unspecified),-0.4,12.3,2.8,59*,10
Cc1cccc(N(C(=O)Cn2nnc(-c3ccc(C)o3)n2)C(C(=O)NC(C)(C)C)c2cccs2)c1 (stereo unspecified),·,7.5,12.6,·,·
O=C(Cc1ccc(-n2cnnn2)cc1)N1CCCCC1c1nc2ccccc2[nH]1 (stereo unspecified),·,-18.9,4.1,·,·
CC(=O)c1c(C(C)=O)c(C)n(NC(=O)c2ccc(Cl)cc2)c1C,-0.1,-5.8,9.1,71*,21
CC1CCC2(CC1)NC(=S)N(c1ccccc1)N2 (stereo unspecified),3.9,-7.1,13.0,125*,10
Cc1cccc(C)c1N1CCN(C(=O)C23CC4CC(CC(C4)C2)C3)CC1,·,-7.8,5.3,·,·
O=c1cc(CN2CCN(c3ccccc3)CC2)c2c(ccc3ccccc32)o1,3.2,9.0,6.5,55*,14
CCOc1cc(C2C3=C(CCCC3=O)N(C)C3=C2C(=O)CCC3)cc(Cl)c1OC,·,-7.7,5.9,·,·
CC(=O)CSc1nc(C2CC2)cc(C(F)(F)F)c1C#N,·,86.4*,18.6,·,·
CC(=O)Nc1ccc2nc(NC(=O)c3ccc(Cl)c(Cl)c3)sc2c1,·,-48.7,7.2,·,·
O=C(/C=C/c1ccccc1)NC1CC2CCCC(C1)N2Cc1cccs1 (stereo unspecified),·,-97.0,49.1*,·,·
Fc1ccc(N2CCN(Cc3c[nH]c4ccccc34)CC2)cc1,·,-55.6,6.5,6,·
Cc1ccccc1CNCCNC(=O)c1ccco1,·,9.0,12.1,·,·
CCn1c(=O)c2c(nc(SCc3c(F)cccc3Cl)n2C)n(C)c1=O,·,-41.0,9.9,·,·
CCc1ccc2nc(SCC(=O)Nc3ccccc3CC)c(C#N)cc2c1,·,6.5,16.4,·,·
SMILES,Efa HMGR inh,EP2 modulator,EP2 antag,Avidin fluor,GSH bead fluor
NC1=N[C@@H](c2ccc(Cl)cc2)N(c2ccc(S(N)(=O)=O)cc2)C(N)=N1,·,-0.3,46.9*,·,·
CCOC(=O)c1nnn(-c2nonc2N)c1CN1CCCCCC1,-5.1,-6.0,2.8,10,5
CCC(c1nnnn1C1CCCC1)N(Cc1ccco1)Cc1cc2cc(C)ccc2[nH]c1=O (stereo unspecified),·,69.3*,7.8,·,·
CSc1ccc(-c2nnn(Cc3ccc(Br)cc3)n2)cc1,-1.9,-42.4,43.0*,15,12
CN(C)C(=O)CSc1nc2ccccc2c(=O)[nH]1,-0.9,-5.2,14.6,165*,24
O=C(Nc1ccc2c(c1)C(=O)N(CC1CCCO1)C2=O)c1ccccc1Br (stereo unspecified),12.0*,15.2,5.7,9,17
CN(C)CCCN(C(=O)c1ccco1)c1nc2ccc(F)cc2s1,-2.3,-22.4,8.4,12,15
COc1ccccc1NC(=O)c1cc2c(ccc3ccccc32)oc1=N,·,7.1,31.9,·,·
Nc1nc(SCc2ccccc2Cl)ns1,12.8*,6.5,11.2,5,17
CCC1(C)CC2(CCCN(CCC(=O)c3ccccc3)C2)CCO1 (stereo unspecified),-7.3,-94.3,80.6*!,14,14
